Results reported in ChEMBL document CHEMBL1201862, “PubChem BioAssay data set” (2004).
About 2,100 (0.53%) of roughly 400,000 compounds were called active. About 14% were inconclusive and are not listed. No rule for the calls is given here. What follows is part of a selection rich in actives, with near analogues and random picks from the rest.

Target: Ataxin-2 (Homo sapiens) (UniProt Q99700)
Test: qHTS for Inhibitors of ATXN expression.
Type: functional

Sequence of Ataxin-2 (Homo sapiens) (Q99700 whole entry): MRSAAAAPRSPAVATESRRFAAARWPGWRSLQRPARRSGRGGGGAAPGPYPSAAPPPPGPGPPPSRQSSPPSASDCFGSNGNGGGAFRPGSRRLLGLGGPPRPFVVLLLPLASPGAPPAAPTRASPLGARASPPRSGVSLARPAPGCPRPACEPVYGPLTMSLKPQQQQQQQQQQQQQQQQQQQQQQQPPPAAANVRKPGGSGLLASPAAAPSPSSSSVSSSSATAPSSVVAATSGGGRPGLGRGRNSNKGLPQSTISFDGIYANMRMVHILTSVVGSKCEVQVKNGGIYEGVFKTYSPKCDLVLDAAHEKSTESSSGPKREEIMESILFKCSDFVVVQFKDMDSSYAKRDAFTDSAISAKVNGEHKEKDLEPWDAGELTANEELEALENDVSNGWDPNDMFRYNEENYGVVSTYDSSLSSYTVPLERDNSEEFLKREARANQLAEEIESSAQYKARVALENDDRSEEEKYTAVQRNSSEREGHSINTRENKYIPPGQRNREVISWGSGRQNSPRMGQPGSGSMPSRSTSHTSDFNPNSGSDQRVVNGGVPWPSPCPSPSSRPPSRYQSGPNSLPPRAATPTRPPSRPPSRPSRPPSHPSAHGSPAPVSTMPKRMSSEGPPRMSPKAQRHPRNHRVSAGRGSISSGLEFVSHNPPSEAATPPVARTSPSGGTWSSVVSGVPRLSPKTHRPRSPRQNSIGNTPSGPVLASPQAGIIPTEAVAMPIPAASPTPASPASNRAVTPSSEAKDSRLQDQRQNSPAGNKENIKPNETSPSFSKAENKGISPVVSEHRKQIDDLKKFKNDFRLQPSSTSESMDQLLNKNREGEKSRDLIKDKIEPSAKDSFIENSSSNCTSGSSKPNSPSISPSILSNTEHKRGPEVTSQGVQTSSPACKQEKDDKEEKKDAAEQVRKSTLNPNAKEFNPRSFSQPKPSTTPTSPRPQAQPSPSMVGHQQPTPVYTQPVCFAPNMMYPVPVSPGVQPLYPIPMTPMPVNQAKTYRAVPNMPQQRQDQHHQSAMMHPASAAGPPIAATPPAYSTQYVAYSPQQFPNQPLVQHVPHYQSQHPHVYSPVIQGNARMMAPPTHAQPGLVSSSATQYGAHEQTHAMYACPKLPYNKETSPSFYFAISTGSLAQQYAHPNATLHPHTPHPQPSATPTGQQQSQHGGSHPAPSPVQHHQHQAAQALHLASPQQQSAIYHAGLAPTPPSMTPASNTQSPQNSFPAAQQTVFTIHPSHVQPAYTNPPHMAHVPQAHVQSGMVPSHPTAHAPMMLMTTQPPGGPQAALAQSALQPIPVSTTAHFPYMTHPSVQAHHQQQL

Row | Structure (SMILES) | Potency
1 | Cc1ccc(NC(=O)CSc2nc3ccccc3c(=O)n2CCCC(=O)NCCCN2CCOCC2)cc1 | inactive
2 | COCCCn1c(N)c(-c2nc3ccccc3n2C)c2nc3ccccc3nc21 | inactive
3 | CC1=C(C)C(=O)N(C(C)CCc2ccccc2)C1=O (configuration not stated) | inactive
4 | Nc1cccc(N2C(=O)c3cccc4c(N)ccc(c34)C2=O)c1 | inactive
5 | COC1(OC)C(/C=C/c2ccc(Cl)cc2)C(C#N)(C#N)C1(OC)OC (configuration not stated) | 31.6 µM (active)
6 | Cc1cc(O)c(CN(C)C)c2c1C(=O)/C(=C/c1ccco1)O2 | inactive
7 | O=S(=O)(CCSc1ccccn1)c1nc2ccccc2s1 | 22.4 µM (active)
8 | COc1ccc2nc(-c3ccccc3)cc(C(=O)N3CCC3)c2c1 | inactive
9 | Cc1ccn2cc(-c3cc4ccccc4oc3=O)nc2c1 | inactive
10 | Cc1ccccc1NS(=O)(=O)c1nnc(NC(=O)c2ccccc2C)s1 | inactive
11 | CCC(=O)NCCCc1nc2ccccc2n1Cc1ccccc1F | inactive
12 | Oc1ccc2ccccc2c1N=Nc1ccccn1 | 14.1 µM (active)
13 | N#C/C(=N\Nc1ccc(Cl)c(Cl)c1)C(=O)C1CC1 | 25.1 µM (active)
14 | COc1ccc(OC)c(S(=O)(=O)Nc2ccc3c(c2)OCCO3)c1 | inactive
15 | CCc1cccc2cc3c(N)c(C(=O)Nc4ccc(S(=O)(=O)N5CCCC5)cc4)sc3nc12 | inactive
16 | CCOC(=O)c1cc2c(=O)n3ccccc3nc2n(Cc2ccco2)/c1=N\C(=O)c1ccc(F)cc1 | inactive
17 | CCCCCCCNC(=O)C1(CC2CC(c3ccc(Cl)cc3)=NO2)CCNCC1 (configuration not stated) | 25.1 µM (active)
18 | CC(=O)Nc1ccc(S(=O)(=O)N2CCN(c3nc(NC4CCCC4)c4ccccc4n3)CC2)cc1 | 31.6 µM (active)
19 | NC(=O)c1cc(N2C(=O)C=CC2=O)ccc1Cl | 35.5 µM (active)
20 | C=CCNC(S)=Nc1ccc(Br)cc1F | inactive
21 | CC1CSc2n1c(-c1ccccc1)c[n+]2-c1cccc(C(F)(F)F)c1 (configuration not stated) | inactive

Row | Structure (SMILES) | Potency
22 | CCN(CC)c1cc(C)c2cc(NC(=O)c3cc(OC)cc(OC)c3)ccc2n1 | 35.5 µM (active)
23 | COc1ccc(CNCc2c(O)c(Cl)cc3c(C)c(C)c(=O)oc23)c(OC)c1 | inactive
24 | OCC1(CCc2ccccc2)CCN(Cc2cccn2-c2cccnc2)CC1 | inactive
25 | CN(C)c1ccccc1-c1cc(NC=O)c2ncc(-c3cccc(C(F)(F)F)c3)n2c1 | inactive
26 | O=C(OCc1ccc(O)cc1)c1c(-c2ccsc2)oc2ccc(N3CCOCC3)cc12 | inactive
27 | C/C(=N\NC(=S)Nc1cccc(C)c1)c1cc2ccccc2o1 | inactive
28 | NC(=S)c1cc2ccc(O)cc2oc1=O | inactive
29 | COc1cccc(NC(=O)CN2C(=O)c3cccc4cccc2c34)c1 | inactive
30 | COc1ccccc1N(CC(=O)NC1CCCC1)C(=O)CCC(=O)Nc1ccccn1 | inactive
31 | COc1ccc(/C=c2\s/c(=C/C(=O)c3ccc(C)cc3)[nH]c2=O)cc1OC | inactive
32 | CCOC(=O)/C(=C/c1ccc(N2CCC(c3ccccc3)=N2)cc1)C(C)=O | inactive
33 | COc1ccc2ccccc2c1/C=N/Nc1cccc(C(=O)O)c1 | inactive
34 | Nc1c(Cl)c(Cl)nc(C(=O)OCC(=O)NCc2ccccc2)c1Cl | inactive
35 | COc1ccc(C(=O)/C=C/Sc2nc3ccccc3o2)cc1 | 39.8 µM (active)
36 | CC(=O)Nc1ccc(NC2=C(Cl)C(=O)c3ccccc3C2=O)cc1 | 28.2 µM (active)
37 | O=C1C=C(N2CCCCC2)c2ccccc2C1=O | 18.9 µM (active)
38 | Nc1ccc(-c2nc(-c3ccccc3)nc3ccccc23)cc1 | inactive
39 | CC(C)C[C@H](NC(=O)c1[nH]cnc1C(=O)N[C@@H](C)c1ccccc1)C(=O)OCc1ccccc1 | 35.5 µM (active)
40 | CCOC(=O)Cc1csc(N/C=C2/C(=O)N(c3ccccc3C(F)(F)F)C(=O)c3ccccc32)n1 | inactive
41 | O=C(c1cc(Br)ccc1O)N1CCN(S(=O)(=O)Cc2ccccc2)CC1 | inactive
42 | CCOC(=O)N1CCN(S(=O)(=O)c2ccc3c4c(cccc24)C(=O)N3)CC1 | inactive

Row | Structure (SMILES) | Potency
43 | COc1ccc(/N=c2\oc3c(OC)cccc3cc2C(=O)NCc2ccco2)c(OC)c1 | 22.4 µM (active)
44 | CCc1c(C)c(C#N)c2nc3ccccc3n2c1S | inactive
45 | COc1ccc(NCC(=O)n2c(C)c(C)c3ccccc32)cc1 | inactive
46 | CN1CCN(C(=O)CN(C2CCCCC2)S(=O)(=O)c2ccccc2)CC1 | inactive
47 | CC(=O)c1c(C)[nH]c(C(=O)OCC(=O)c2ccc3c(c2)NC(=O)CO3)c1C | inactive
48 | CCOC(=O)c1sc(NC(=O)CSc2nc3c(cc2C#N)CCCCCC3)c(C#N)c1C | inactive
49 | O=S1(=O)C=C(Sc2nc3cc(Cl)ccc3o2)c2ccccc21 | 10 µM (active)
50 | Cc1cc(O)c(C(=O)/C=C/c2c(F)c(F)c(F)c(F)c2F)c(=O)o1 | inactive
51 | Nc1ccc2c(c1)C/C(=C/c1ccco1)C2=O | inactive
52 | Cc1ccccc1C1N=C2Oc3ccccc3C=C2C(=O)N1 (configuration not stated) | inactive
53 | CC(=O)Nc1cc2ccc(OC(C)=O)cc2oc1=O | inactive
54 | O=[N+]([O-])c1ccc(-c2cn3nc(-c4ccccc4)c(-c4ccccc4)nc3n2)cc1 | inactive
55 | O=C(Cc1c(F)cccc1Cl)N(Cc1ccccc1)c1ccccn1 | inactive
56 | Cc1ccc2oc(=O)c3cnn(CC(=O)Nc4ccccc4N4CCN(C)CC4)c3c2c1 | 7.08 µM (active)
57 | C=CCNC(=O)CSc1nc2sc3c(c2c(=O)n1CCCOC)CCC3 | inactive
58 | CCc1ccccc1N1CC(c2nnc(NC(=O)c3ccco3)s2)CC1=O (configuration not stated) | inactive
59 | N=C(N)Nc1nc(-c2ccccc2)c2ccccc2n1 | 1.41 µM (active)
60 | CC1=C(C)C(C)=C(C#N)C(=C(C#N)C#N)N1 | inactive
61 | CCOCCn1c(CN2CCCC(C)C2)nc2c1c(=O)n(C)c(=O)n2C (configuration not stated) | inactive
62 | CCOC(=O)Cn1cc(/C=C/[N+](=O)[O-])c2ccccc21 | 39.8 µM (active)
